We go through nine molecules from PubChem BioAssay.

Test [1] is described as follows: optical density shifts of acrAB sulA E. coli – strain DRC41, OD650, 48 h, E. coli filamentation inducer project, primary screen (AID 1152).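 Note: E. coli MC1000 strain DRC41 lacking acrAB efflux pump and sulA.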 Particulars: higher = more signal, called active from +8 up or from −8 down.
A short description of test [2]: probe aLefty1 binding on compound microarray – biochemical, small-molecule microarray, 635/667 nm fluorescence, primary screen (AID 1153).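 Note: score merges spot fluorescence with signal-to-noise ratio from the scanned slide images.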 Particulars: higher = more signal.
Test [3] is described as follows: plasmodial surface anion channel blockers, osmotic lysis – cell-based, P. falciparum Indochina, OD700, 1 h, primary screen (AID 1154). The settings on record: P. falciparum Indochina infected RBC osmotic lysis, higher = more signal, called active from +8 up or from −8 down.
The nature of test [4]: plasmodial surface anion channel blockers, osmotic lysis – cell-based, P. falciparum Indochina, OD700, 2 h, primary screen (AID 1155).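 Note: lysis reports solute entry through the parasite surface anion channel PSAC.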 Particulars: P. falciparum Indochina infected erythrocytes, higher = more signal, called active from +8 up or from −8 down.
Test [5] can be described thus: changes in parasitized red cell lysis, either direction – P. falciparum Indochina, OD700, 3 h, PSAC antagonist project, primary screen (AID 1156). The settings on record: P. falciparum-infected erythrocytes, osmotic lysis, higher = more signal, called active from +8 up or from −8 down.
Test [6] in a line: plasmodial surface anion channel blockers, osmotic lysis – cell-based, P. falciparum Indochina, OD700, 18 h, primary screen (AID 1157). Particulars: P. falciparum Indochina infected erythrocytes, osmotic lysis OD700, 18 h; higher = more signal, called active from +8 up or from −8 down.
Test [7] is described as follows: S6 kinase pathway phospho-S6 level changes – cell-based, A549, cytoblot, luminescence, serum-stimulated, primary screen (AID 1158).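 Note: serum-stimulated A549 lung adenocarcinoma cells; signal is phosphorylated S6 detected by cytoblot immunostaining with HRP secondary.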 Particulars: 5 h, higher = more signal.
In test [8] the target is NADPH oxidase 2 (Homo sapiens) (UniProt P04839). The test can be described thus: compounds shifting NOX2 Amplex Red fluorescence – cell-based, HEK293-NOX2, PMA-stimulated, NOX inhibitor project, primary screen (AID 1159). Note: test concentration not given here. Particulars: 45 min, higher = more signal, called active from +8 up or from −8 down.
Test [9] has as its target NADPH oxidase 4 (Homo sapiens) (UniProt Q9NPH5). The test can be described thus: compounds shifting NOX4 Amplex Red fluorescence – cell-based, HEK293-NOX4, tetracycline-induced, NOX inhibitor project, primary screen (AID 1160). The settings on record: HEK293-NOX4, Amplex Red H2O2 fluorescence, 45 min; higher = more signal, called active from +8 up or from −8 down.
Test [10] concerns the target NADPH oxidase 5 (Homo sapiens) (UniProt Q96PH1). The test can be described thus: compounds shifting NOX5 Amplex Red fluorescence – cell-based, HEK293-NOX5, NOX inhibitor project, primary screen (AID 1161). The settings on record: HEK293-NOX5, ionomycin, 45 min, higher = more signal.
Test [11] can be described thus: compound effects on lung adenocarcinoma cell viability – A549, calcein-AM fluorescence, 48 h, basal, profiling panel (AID 1162). Note: test concentration not given here. Particulars: higher = more signal.
Test [12] can be described thus: compound effects on differentiated 3T3-L1 adipocyte viability – cell-based, 3T3-L1 adipocytes, calcein-AM fluorescence, 48 h, basal, profiling panel (AID 1163). Note: test concentration not given here. The settings on record: 3T3-L1 adipocytes viability, higher = more signal.
A short description of test [13]: compound effects on hepatocellular carcinoma cell viability – HepG2, calcein-AM fluorescence, 48 h, basal, profiling panel (AID 1164). Note: test concentration not given here. The settings on record: higher = more signal.
Test [14] can be described thus: compound effects on multiple myeloma cell viability – MM1S, calcein-AM fluorescence, 48 h, basal, profiling panel (AID 1165).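 Note: viability of MM1S multiple myeloma cells under basal unstimulated conditions; test concentration not given here.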 Particulars: higher = more signal.
Test [15] in a line: calcein-AM signal in unstimulated myeloma cells – cell-based, calcein-AM fluorescence, 48 h, PK04 Diversity Set, profiling panel (AID 1166).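 Note: cells grown under basal conditions without added stimulus; test concentration not given here.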 Particulars: RPMI8226 myeloma viability, higher = more signal.
Test [16] is described as follows: JC-1 mitochondrial signal, unstimulated HepG2 cells – cell-based, JC-1 fluorescence, 24 h, 100 nL compound, profiling panel (AID 1167). Note: test concentration not given here. The settings on record: HepG2 mitochondrial potential, higher = more signal.
Test [17] in a line: JC-1 mitochondrial signal, unstimulated adipocytes – cell-based, JC-1 fluorescence, 3T3-L1 adipocytes, 24 h, 100 nL compound, profiling panel (AID 1168). Note: test concentration not given here. The settings on record: JC-1 mitochondrial fluorescence, higher = more signal, called active from +8 up or from −8 down.
A short description of test [18]: JC-1 mitochondrial signal, unstimulated myeloma cells – cell-based, JC-1 fluorescence, RPMI8226, 24 h, 100 nL compound, profiling panel (AID 1169). Note: test concentration not given here. Particulars: JC-1 mitochondrial potential fluorescence, higher = more signal.
Test [19] is described as follows: JC-1 mitochondrial signal, unstimulated MM1S myeloma – cell-based, JC-1 fluorescence, 24 h, 100 nL compound, profiling panel (AID 1170). Note: test concentration not given here. The settings on record: MM1S mitochondrial potential, higher = more signal.
Test [20] in a line: resazurin metabolic signal in A549 cells – cell-based, resazurin fluorescence, 24 h, PK04 Diversity Set, profiling panel (AID 1171). Note: test concentration not given here. Particulars: A549 viability, higher = more signal, called active from +8 up or from −8 down. In general terms: Resazurin is reduced to fluorescent resorufin, in cell work by metabolically active cells.

The source made the active and inactive calls.

Chain of NADPH oxidase 4 (Homo sapiens) (Q9NPH5 whole entry, looked up): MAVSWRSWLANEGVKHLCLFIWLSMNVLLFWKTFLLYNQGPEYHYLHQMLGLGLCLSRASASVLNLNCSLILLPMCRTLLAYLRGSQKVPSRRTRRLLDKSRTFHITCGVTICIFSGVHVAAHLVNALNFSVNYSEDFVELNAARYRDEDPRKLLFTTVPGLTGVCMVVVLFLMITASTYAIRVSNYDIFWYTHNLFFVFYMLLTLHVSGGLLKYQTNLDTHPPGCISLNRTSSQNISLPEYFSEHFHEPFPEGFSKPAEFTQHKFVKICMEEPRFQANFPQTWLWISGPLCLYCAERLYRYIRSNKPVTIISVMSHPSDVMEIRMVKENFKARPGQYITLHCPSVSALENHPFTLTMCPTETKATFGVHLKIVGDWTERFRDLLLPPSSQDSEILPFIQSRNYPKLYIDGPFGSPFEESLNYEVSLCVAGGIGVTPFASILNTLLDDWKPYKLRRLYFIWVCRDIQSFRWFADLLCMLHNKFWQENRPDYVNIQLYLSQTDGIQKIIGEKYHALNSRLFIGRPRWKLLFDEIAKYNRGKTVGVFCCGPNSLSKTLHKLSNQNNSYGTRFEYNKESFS
Chain of NADPH oxidase 2 (Homo sapiens) (P04839 whole entry, looked up): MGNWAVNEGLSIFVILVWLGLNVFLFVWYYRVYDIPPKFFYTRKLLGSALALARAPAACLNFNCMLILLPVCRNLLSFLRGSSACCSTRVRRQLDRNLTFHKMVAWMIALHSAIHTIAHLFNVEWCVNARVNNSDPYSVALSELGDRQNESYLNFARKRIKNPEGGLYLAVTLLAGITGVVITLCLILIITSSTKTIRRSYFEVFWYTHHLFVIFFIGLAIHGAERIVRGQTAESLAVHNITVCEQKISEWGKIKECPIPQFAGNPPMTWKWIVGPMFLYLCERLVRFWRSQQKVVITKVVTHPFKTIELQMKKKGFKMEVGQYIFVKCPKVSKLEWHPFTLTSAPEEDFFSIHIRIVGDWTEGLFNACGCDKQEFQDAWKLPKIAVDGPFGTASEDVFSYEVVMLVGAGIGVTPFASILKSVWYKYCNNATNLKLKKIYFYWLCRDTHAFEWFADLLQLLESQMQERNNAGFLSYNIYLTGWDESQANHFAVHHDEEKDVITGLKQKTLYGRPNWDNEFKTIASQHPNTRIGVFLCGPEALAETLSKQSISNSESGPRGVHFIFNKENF
Chain of NADPH oxidase 5 (Homo sapiens) (Q96PH1 whole entry, looked up): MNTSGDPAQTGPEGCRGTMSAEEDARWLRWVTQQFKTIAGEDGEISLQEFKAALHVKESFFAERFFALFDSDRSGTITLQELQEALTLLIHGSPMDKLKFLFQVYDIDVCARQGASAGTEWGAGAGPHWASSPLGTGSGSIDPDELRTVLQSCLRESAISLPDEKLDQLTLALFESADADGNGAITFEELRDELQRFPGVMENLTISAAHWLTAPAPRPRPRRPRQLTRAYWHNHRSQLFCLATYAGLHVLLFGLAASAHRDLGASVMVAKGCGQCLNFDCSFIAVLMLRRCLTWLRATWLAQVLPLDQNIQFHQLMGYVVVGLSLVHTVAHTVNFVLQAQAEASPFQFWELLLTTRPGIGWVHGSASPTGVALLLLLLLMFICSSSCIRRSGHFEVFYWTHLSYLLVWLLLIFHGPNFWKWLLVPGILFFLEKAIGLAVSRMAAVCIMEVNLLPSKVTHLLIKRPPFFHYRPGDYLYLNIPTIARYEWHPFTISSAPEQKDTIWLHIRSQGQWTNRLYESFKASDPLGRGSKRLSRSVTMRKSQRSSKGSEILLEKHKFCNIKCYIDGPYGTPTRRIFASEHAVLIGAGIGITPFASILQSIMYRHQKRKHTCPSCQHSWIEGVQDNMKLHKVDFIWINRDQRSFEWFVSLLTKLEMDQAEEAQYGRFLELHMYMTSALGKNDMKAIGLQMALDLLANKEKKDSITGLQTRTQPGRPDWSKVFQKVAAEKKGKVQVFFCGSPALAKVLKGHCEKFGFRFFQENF

As for `C=CC[C@@]12N=C(c3ccc(OCCCO)cc3)O[C@@H]1c1ccccc1N(CCS(=O)(=O)c1ccccc1)C2=O`, the z-score in test [1] was -0.309 (inactive); in [3], 33.3 (active); in test [4], 28.5 (active); in [5], 3.7 (inactive); in test [6], 8.56 (active); in test [7] it was 0.766. Moreover, the z-score was -1.55 (inactive) in [8]; 0.599 (inactive) in [9]; -1.91 in [10]; 0.4 in [11]; 0.962 in test [12]; 1.05 in test [13]. The z-score in test [14] was -1.41; in test [15], -1.02; in test [16], 0.381; in [17], 2.23 (inactive); in [18], -0.899; in [19] it was -1.22. The z-score in [20] was -1.54 (inactive). The molecule further came in with a composite z-score in test [2] of 0.199.
With `[N-]=[N+]=Nc1ccccc1[C@H]1OC(c2ccc(OCCCO)cc2)=N[C@@]1(CCS(=O)(=O)c1ccccc1)C(=O)N1CCCCC1`, the z-score in [1] was -0.311 (inactive); in [3], 29.8 (active); in [4], 23.1 (active); in test [5], 3.29 (inactive); in test [6], 3.04 (inactive); in [7], 1.04. In addition, the z-score in test [8] was -1.34 (inactive); in [9], 0.303 (inactive); in [10], -0.265; in [11], -0.851; in test [12], 1.5; in [13] it was -0.641. Also, the z-score is -1.56 in test [14]; -2.7 in [15]; 0.43 in test [16]; -0.903 (inactive) in test [17]; -0.877 in [18]; -0.801 in test [19]. Besides, in [20], the z-score is -1.01 (inactive). Further, in [2], the composite z-score was determined as 0.495.
Regarding `Cc1ccc(S[C@]2(C(=O)NC3CC3)CC(=O)N(Cc3ccccc3Cl)[C@@H]2c2ccc(CO)cc2I)cc1`, the z-score in test [1] is 0.386 (inactive); in test [3], 6.9 (inactive); in test [4], 0.789 (inactive); in [5], 0.796 (inactive); in test [6], 0.0589 (inactive); in [7] it was -0.331. For the same molecule, the z-score in test [8] was 1.53 (inactive); in test [9], -1.86 (inactive); in test [10], 1.12; in test [11], 0.0293; in test [12], 0.0656; in test [13], 0.556. Besides, the z-score in test [14] is -2.36; in [15], -2.05; in [16], 0.474; in [17], 0.515 (inactive); in test [18], -0.498; in test [19], -1.45. The z-score in [20] is -0.889 (inactive). The same molecule yielded a composite z-score in [2] of 0.191.
For the molecule `COc1cc(OC)c(C(O)C2C=CC3C(=O)N(c4ccccc4)C(=O)C3N2Nc2ccc(C#N)cc2)cc1Br` (stereo not given), the z-score in test [1] was -0.652 (inactive); in test [3], 25 (active); in [4] it was 11.4 (active); in [5], 1.39 (inactive); in test [6] it was 1.76 (inactive); in [7], -0.962. Also, the z-score in [8] is -1.41 (inactive); in test [9] it was -5.35 (inactive); in test [10] it was -2.08; in test [11], 0.423; in test [12], -0.693; in test [13], -0.268. Moreover, the z-score in test [14] was -0.475; in test [15] it was -0.241; in [16], -1.66; in [17] it was -0.403 (inactive); in test [18] it was -0.129; in [19], -0.00738. The z-score in test [20] is -0.578 (inactive). The composite z-score in test [2] turned out to be 0.843.
Take `COc1cc2c(cc1OC)CN(C(=O)[C@@H]1[C@H]3C(=O)O[C@H](c4ccccc4)[C@H](c4ccccc4)N3[C@H](c3ccccc3OCCO)[C@@]13C(=O)Nc1ccc(C#CC4(O)CCCCCC4)cc13)CC2`: the z-score in test [1] is 2.01 (inactive); in test [3], 3.46 (inactive); in test [4], 2.47 (inactive); in test [5], 1.26 (inactive); in [6], 2.21 (inactive); in [7], 0.454. In addition, the z-score was 1.73 (inactive) in [8]; 0.934 (inactive) in test [9]; 2.25 in test [10]; 0.74 in test [11]; -0.277 in test [12]; 0.711 in test [13]. Besides, the z-score was -0.292 in test [14]; -1.88 in test [15]; -0.612 in [16]; 1.3 (inactive) in test [17]; -0.792 in [18]; -1.31 in test [19]. Moreover, the z-score in test [20] was -0.373 (inactive). The molecule also showed a composite z-score in test [2] of -0.2.
As for `CCOC(=O)C[C@H]1[C@H](OC(=O)c2ccc(-c3ccccc3)cc2)[C@@H](NC(=O)C2CCCCC2)c2cc(OCCCO)ccc2N1C(=O)c1ccccc1`, the z-score in [1] is -0.915 (inactive); in [3], 0.479 (inactive); in test [4] it was 0.705 (inactive); in [5] it was -0.138 (inactive); in test [6], 0.505 (inactive); in [7], 1.09. For the same molecule, the z-score in [8] was 0.169 (inactive); in test [9], -0.849 (inactive); in [10], 1.49; in [11], -0.28; in test [12], 0.557; in test [13] it was 0.137. The z-score in test [14] is -0.412; in test [15] it was -0.203; in test [16], 0.383; in test [17], -0.983 (inactive); in test [18] it was 0.115; in test [19] it was -0.101. Further, in test [20], the z-score was -1.01 (inactive). The molecule also had a composite z-score in [2] of -0.263.
On to `COc1ccc(NN2C(C(O)c3ccccn3)C=CC3C(=O)N(C4CCCCC4)C(=O)C32)cc1` (stereo not given), for which the z-score in [1] was 0.29 (inactive); in [3] it was 3.45 (inactive); in test [4], 0.539 (inactive); in test [5], 0.34 (inactive); in [6] it was 0.536 (inactive); in [7], -0.552. Moreover, the z-score was -0.973 (inactive) in test [8]; -3.8 (inactive) in test [9]; -2.33 in [10]; -0.834 in test [11]; 0.23 in test [12]; 1.44 in [13]. In addition, the z-score was -1.3 in test [14]; -3.2 in test [15]; -0.645 in [16]; -0.089 (inactive) in [17]; 0.201 in test [18]; -1.51 in [19]. Moreover, the z-score in [20] was 0.342 (inactive). This molecule also gave a composite z-score in [2] of 0.267.
With `COCCCNC(=O)[C@]1(Cc2ccccc2CN=[N+]=[N-])N=C(c2ccc(OCCCO)cc2)O[C@@H]1c1ccccc1`, the z-score was 0.65 (inactive) in test [1]; 26.2 (active) in test [3]; 15.5 (active) in test [4]; 1.28 (inactive) in [5]; 0.178 (inactive) in test [6]; 1.64 in [7]. In addition, the z-score is -1.94 (inactive) in test [8]; -0.52 (inactive) in test [9]; -1.46 in test [10]; -1.36 in test [11]; 0.503 in test [12]; -0.79 in test [13]. Besides, the z-score in test [14] was -2.62; in test [15] it was -4.24; in [16], -0.194; in [17], 0.48 (inactive); in test [18], -1.15; in test [19], -1.11. The z-score in test [20] is 0.28 (inactive). In addition, in test [2], the composite z-score was -0.184.
`CO[C@H]1O[C@H](CO)[C@@H](OC(=O)Nc2ccccc2-c2ccccc2)[C@H](OC(=O)Nc2ccc3c(c2)OCO3)[C@@H]1OC(=O)Nc1ccc2c(c1)OCO2`: the z-score in test [1] is -0.609 (inactive); in [3] it was 15.3 (active); in test [4] it was 2.72 (inactive); in test [5], 1.22 (inactive); in [6], 1.11 (inactive); in [7] it was -0.0176. For the same molecule, the z-score in [8] is 0.878 (inactive); in test [9], -0.722 (inactive); in test [10], -1.49; in test [11] it was 0.105; in test [12] it was -1.46; in test [13] it was -1.05. For the same molecule, the z-score in test [14] was -1.49; in test [15], -1.84; in [16] it was -0.467; in test [17], 1.34 (inactive); in [18], -0.363; in test [19], -0.263. Further, the z-score in test [20] was -1.77 (inactive). This molecule also gave a composite z-score in test [2] of 0.658.
